Compounds without any hit were thinned out: in the full panel of roughly 83,000, 20% have a hit.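 The endpoint reported here, percent growth, reads 100 for growth as untreated, 0 for no net growth and -100 for all cells dead.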 Values without a mark were called inactive. The source made the active and inactive calls. How the source made its calls: active means growth percent below 10; inactive means the rest.
Assays:
Assay in all cases: NCI-60 one-dose screen, 48 h (100 = growth as untreated, 0 = no growth, -100 = all killed)
Conditions in all cases: 10 µM unless noted
[1] = system: DU-145 prostate
[2] = system: K-562 leukemia
[3] = system: MALME-3M melanoma
[4] = system: MDA-MB-231 breast
[5] = system: RXF 393 renal
[6] = system: SF-268 CNS
[7] = system: SF-295 CNS
[8] = system: SF-539 CNS
[9] = system: UACC-257 melanoma
[10] = system: M14 melanoma

Row | Structure (SMILES) | growth [1] | growth [2] | growth [3] | growth [4] | growth [5] | growth [6] | growth [7] | growth [8] | growth [9] | growth [10]
1 | c1ccc2cc(C[n+]3ccn(CCCCCCCCCCn4cc[n+](Cc5ccc6ccccc6c5)c4)c3)ccc2c1 | 28.4% | 8.6% (active) | -20.4% (active) | 16.5% | 9.07% (active) | 13.7% | 16.5% | 10.4% | -13.8% (active) | 31.8%
2 | COc1ccc(-c2noc(C(=O)O)c2-c2cc(OC)c(OC)c(OC)c2)cc1 | 36.1% | 12.6% | 52.8% | 57.1% | 21.2% | 40.5% | 13.5% | 3.15% (active) | 45.4% | 11.7%
3 | COc1ccc(CN2c3ccccc3Sc3ccccc32)cc1F | 14.1% | 11% | 32.6% | 24.1% | 7.16% (active) | 38.8% | 12.4% | -6.34% (active) | 54.8% | -3.27% (active)
4 | CNc1nnc2n(-c3ccccc3)c(=O)c3cnn(-c4ccccc4)c3n12 | 102% | 85.7% | 131% | 103% | 98.2% | 96.1% | 78.8% | 83.5% | 95.7% | 79.1%
5 | Oc1c(I)cc(I)cc1CNCCN(Cc1ccccn1)Cc1ccccn1 | -74.1% (active) | 0.636% (active) | -62.1% (active) | -36.1% (active) | -85.5% (active) | 1.18% (active) | -84.6% (active) | -56.6% (active) | -58.7% (active) | -32.5% (active)
6 | COc1ccc(Cc2cnc(NC(=O)c3cc(C)oc3C)s2)cc1 | 40.7% | 11.4% | 52.5% | 63.6% | 16.4% | 53.3% | 39.4% | 32.5% | 57.3% | 18.9%
7 | CCCCCCCCCCC(CN(CC)CC)C(O)c1ccccc1 (stereo not given) | 29.1% | -21.2% (active) | -37.3% (active) | 10.1% | -7.14% (active) | 40.5% | 36.5% | 32.1% | 18.2% | -44.1% (active)
8 | CC(C)COc1nc2c(c(=O)n(C)c(=O)n2C)n1C | 111% | 98% | 121% | 108% | 126% | 98.5% | 112% | 91.8% | 67.2% | 108%
9 | Cc1cc(C(=O)Nc2ncc(Cc3cccc(C(F)(F)F)c3)s2)c2ccccc2n1 | 57.4% | 7.79% (active) | 26.8% | 56.4% | 31.1% | 37.2% | 15.1% | 21.9% | 43.3% | 3.81% (active)
10 | COc1ccc(C/C(C)=C(\c2ccc(Cl)cc2)c2ccc(OCCN3CCCCC3)cc2)cc1 | 110% | 67.3% | 106% | 93.3% | 85.1% | 99.6% | 101% | 93.6% | 104% | 93.3%
11 | C=C1C(=O)O[C@H]2[C@H]1CC/C(COC(=O)NCc1ccc(Cn3c(=O)sn(CCCCC)c3=O)cc1)=C\CC[C@@]1(C)O[C@@H]21 | 9.23% (active) | 1.16% (active) | -14.5% (active) | 31.1% | 11.6% | 78.6% | 102% | 46.5% | 47.1% | 2.8% (active)
12 | CC(=O)Oc1ccc(/C(=C(\C)c2ccc(Cl)cc2)c2ccc(OCCN3CCCCC3)cc2)cc1 | 61.9% | -47% (active) | -6.44% (active) | 50.8% | 29.3% | 58.6% | 9.07% (active) | 28.2% | -34.9% (active) | -35.1% (active)
13 | OCCn1cc(-c2nc(-c3c[nH]c4ncccc34)cs2)c2ccccc21 | 93.5% | 54.2% | 115% | 66.4% | 82.4% | 84.1% | 81.1% | 88.5% | 93.1% | 97.7%
14 | COc1cc2oc(-c3cccc(NC(=O)c4ccccc4)c3)cc(=O)c2c(OC)c1OC | 85.5% | 43.1% | 86.8% | 74.7% | 74.4% | 72.3% | 77.8% | 67.8% | 99.7% | 75.3%
15 | CN(C)CCNC(=O)c1ccc(-c2nc3ccc4[nH]ncc4c3c3c2C2CCC3C2)cc1 (stereo not given) | 20.8% | 20.7% | 28.1% | 2.4% (active) | -30.9% (active) | 16.8% | 40.9% | 18.5% | 58.7% | 31.3%
16 | C/C(=N\O)c1ccc(Cl)cc1 | 121% | 100% | 137% | 116% | 141% | 127% | 118% | 114% | 89.5% | 114%
17 | CCOC(=O)c1c(NC(=O)c2ccc(Cl)cc2)sc2c(CN(C)C)c(O)ccc12 | 82% | 8.81% (active) | 51.6% | 56.4% | 64.2% | 78.5% | 83.5% | 56.7% | 2.24% (active) | -18.4% (active)
18 | COC(=O)/C=C1/SC(=Nc2ccc(C(F)(F)F)cc2)N(CCc2c[nH]c3ccc(O)cc23)C1=O | 12.7% | 19.9% | -13.8% (active) | -13.9% (active) | -50.9% (active) | -5.68% (active) | 14.2% | -37.3% (active) | 9.58% (active) | 0.0712% (active)
19 | COc1cc2ncnc(Nc3ccc(S(=O)(=O)Nc4cc(C)on4)cc3)c2cc1OCCCN1CCN(c2ccc(F)cc2)CC1 | 112% | 89.8% | 99.3% | 89.6% | 105% | 97.9% | 102% | 96.4% | 106% | 108%
20 | O=C(Nc1ccc(OS(=O)(=O)c2ccc(F)cc2)cc1)C1CCCCCC1 | 90.6% | 55.4% | 99.6% | 82.7% | 105% | 88.2% | 98% | 89.7% | 93.9% | 85.9%
21 | CC(=O)N1N=C(c2ccc(C(F)(F)F)c(F)c2)CC1c1[nH]c(C)c(C(=O)NCC(F)(F)F)c1C (stereo not given) | 85.5% | 97.6% | 43.5% | 38.8% | 31% | 60.7% | 70.9% | 56.3% | 91.6% | 78.8%
22 | O=C(c1nn(-c2ccccc2)c2c1CC(NCc1ccc(F)cc1)CC2)N1CCCCC1 (stereo not given) | 108% | 91% | 102% | 110% | 107% | 93% | 102% | 106% | 101% | 95.3%
23 | COc1cccc(CNc2ccc3ncnc(Nc4ccc(F)c(Cl)c4)c3c2)c1 | 54.3% | 48.3% | 58.1% | 68.2% | 65.9% | 65.6% | 79.4% | 93.8% | 49.2% | 72.9%
24 | O=C1/C=C/[C@@H](O)[C@@H]2C[C@@H](O)C[C@H]2/C=C/CCC[C@H](CCc2ccccc2)O1 | 14.1% | 17.7% | -14.2% (active) | -65.1% (active) | -4.18% (active) | 16.6% | 1.38% (active) | 26.3% | 25.4% | 7.17% (active)
25 | Cc1cn(-c2cc(NC(=O)c3cccc(C#Cc4cccc5[nH]nc(N)c45)c3)cc(C(F)(F)F)c2)cn1 | 57.6% | 3.17% (active) | 12.4% | 16.9% | -6.88% (active) | 53.2% | 27.5% | 6.24% (active) | 41.4% | 7.33% (active)
26 | O=C1/C(=C/c2cn(-c3ccccc3)nc2-c2ccccc2)SC(=S)N1C1CCCCC1 | 106% | 101% | 92.3% | 89.8% | 106% | 102% | 104% | 99.4% | 102% | 99.1%

Source: PubChem BioAssay (NCI)
